The source made the active and inactive calls. How the source made its calls: active means hit-call score of the fitted dose curve at least 0.9, where 1 is the maximum; inactive means score below 0.9.

Chain of Bile acid receptor (Homo sapiens) (Q96RI1 whole entry, looked up): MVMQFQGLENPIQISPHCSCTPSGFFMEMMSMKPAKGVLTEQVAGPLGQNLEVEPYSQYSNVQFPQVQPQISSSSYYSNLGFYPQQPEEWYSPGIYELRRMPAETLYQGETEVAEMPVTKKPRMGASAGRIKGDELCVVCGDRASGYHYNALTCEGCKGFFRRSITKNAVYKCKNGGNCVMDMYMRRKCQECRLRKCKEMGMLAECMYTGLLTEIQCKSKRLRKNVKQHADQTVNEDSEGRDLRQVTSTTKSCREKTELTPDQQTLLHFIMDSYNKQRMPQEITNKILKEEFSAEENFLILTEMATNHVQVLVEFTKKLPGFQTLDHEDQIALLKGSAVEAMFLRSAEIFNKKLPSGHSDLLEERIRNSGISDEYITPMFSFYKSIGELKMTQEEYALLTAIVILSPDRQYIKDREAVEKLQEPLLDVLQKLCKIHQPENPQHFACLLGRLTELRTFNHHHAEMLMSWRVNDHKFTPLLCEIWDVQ

This assay has as its target Bile acid receptor (Homo sapiens) (UniProt Q96RI1). Put plainly: ATG_IR1_CIS: Attagene CIS-FACTORIAL HepG2 Assay for human Nuclear Receptor Subfamily 1 Group H Member 4 (NR1H4), IR1 submotif (AID 2282946). The following applies: IR1 reporter transcription, actives raise or lower the signal. In outline: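 Readout: reporter transcript levels by RT-PCR with fluorescent capillary electrophoresis, from HepG2 cells transiently transfected with multiplexed cis-regulated reporters and dosed 24 h. Gain- or loss-of-signal fitted versus DMSO negative control.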
With `CC/C=C\C/C=C\C/C=C\CCCCCCCC(=O)O`, the call was inactive.
Turning to `CCOC(=O)CC`, the outcome was inactive.
Still for that read-out and setting: under `Nc1ccc(-c2ccc(F)cc2)cc1` stands “inactive”.
Still for that read-out and setting: the same measure for `CC(=O)Oc1ccc(C(C)=O)cc1`: “inactive”.
Still for that read-out and setting: under `C=C(C)C(=O)OCC(C)C` stands “inactive”; under `CCCCCCCCCCC=CC#N`, “inactive”; under `O=C1OC(=O)c2cc(Oc3ccc4c(c3)C(=O)OC4=O)ccc21`, “inactive”.
Take `COc1cc(C)ccc1C(C)C`: the call was inactive.
Turning to `Cc1cccc(N)n1`, the outcome was inactive.
Same read-out and setting: the same measure for `O=S(=O)(O)CC(O)CCl` (centres undefined): “inactive”.
Same read-out and setting: under `COc1ccc([C@@H]2CC(=O)c3c(O)cc(O[C@@H]4O[C@H](CO[C@@H]5O[C@@H](C)[C@H](O)[C@@H](O)[C@H]5O)[C@@H](O)[C@H](O)[C@H]4O)cc3O2)cc1OC` stands “inactive”; under `c1cc(N(CC2CO2)CC2CO2)ccc1OCC1CO1` (centres undefined), “inactive”.
The same measure, in the same setting: the same measure for `CCCCC(CC)CCC(CC(C)C)OS(=O)(=O)O` (centres undefined): “inactive”; for `O=C(O)C(c1ccc(Cl)cc1)c1ccc(Cl)cc1`: “inactive”; for `CC1=Nc2ccc3ccccc3c2C1(C)C`: “inactive”.
What is called AC50 is the midpoint of the concentration-response curve, whichever way the signal moves. As to `O=C(/C=C/C=C/c1ccc2c(c1)OCO2)N1CCCCC1`, the AC50 is 69.4 µM (active).
As for `CC(C)COC(=O)C=Cc1ccccc1`, the outcome was inactive.
The same measure, in the same setting: the same measure for `CCN(CCO)c1cccc(C)c1`: “inactive”; for `CCCC(=O)OCc1ccccc1`: “inactive”.
As for `O=C(Cl)c1cc(C(=O)Cl)cc(C(=O)Cl)c1`, the AC50 was 153 µM (active).
As to `CC(=O)OCC(C)OC(C)=O` (centres undefined), the call was inactive.
The same measure, in the same setting: the same measure for `Nc1cccc(C(F)(F)F)c1`: “inactive”.
On the same count and under the same terms, under `Cc1cc(=O)n(-c2ccccc2)n1C` stands “inactive”.
On the same count and under the same terms, under `Cc1ccc(N/N=c2\c(=O)cc/c(=N/Nc3ccc(S(=O)(=O)O)cc3)c2=O)c(C)c1` stands “inactive”.
